Assay results taken from PubChem BioAssay (NCATS).
Results filed as inconclusive are left out. A call without a number means that no potency is given here. Active and inactive are the calls of the source. The call rests on the fitted dose curve; in most records, active means well fitted curve in the direction sought with a large enough effect; inconclusive means small, poorly fitted or top-dose-only effect, or another doubt; inactive means no such curve, though single readings can be large; an effect the other way counts as inactive or inconclusive.

Legend:
[1] = qHTS assay to identify small molecule inhibitors of chordoma cells - UCH-2 (AID 1259356); further: series mostly up to about 46 µM
[2] = P-glycoprotein substrates identified in KB-8-5-11 adenocarcinoma cell line, qHTS therapeutic library screen (AID 1346987); further: nearly all actives have a fitted effect of over 65% in size; further: potency means the concentration at half of the fitted maximal effect
How it was run: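 KB-8-5-11, a colchicine-selected P-gp-overexpressing KB-3-1 subline, was grown without colchicine for the assay. Cells were seeded at 500 cells/well, dosed in concentration-response and incubated 72 h at 37 degree C, 5% CO2. Viability was read by CellTiter-Glo luminescence.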

SMILES | Potency [1] | Potency [2]
CCc1ccc2c(c1)N(CC(C)CN(C)C)c1ccccc1S2 (stereo not drawn) | inactive | 25.9 µM (active)
CC1(C)O[C@@H]2C[C@H]3[C@@H]4CCC5=CC(=O)C=C[C@]5(C)[C@H]4[C@@H](O)C[C@]3(C)[C@]2(C(=O)CO)O1 | inactive | inactive
O=C(O)CCC(=O)C(=O)O | inactive | inactive
CCCCC(CC)COC(=O)CC(C(=O)OCC(CC)CCCC)S(=O)(=O)O (stereo not drawn) | inactive | inactive
